Prx2 Sm inh: Schistosoma Mansoni Peroxiredoxins (Prx2); Schistosoma mansoni peroxiredoxin 2 (Prx2); Potency, µM; S. mansoni Prx2 activity coupled to TGR/GSH (TGR is thioredoxin glutathione reductase), NADPH fluorescence loss, qHTS; AID 448, 2006; 0.07% of 65,000 active
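Purified S. mansoni TGR and Prx2 in pH 7.4 phosphate buffer with EDTA and Tween-20 were preincubated with compounds for 15 min. Further NADPH/GSH was added, then a 2.5 mM H2O2 aliquot initiated turnover, followed kinetically by NADPH fluorescence.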
AmpC inh no det: Promiscuous and Specific Inhibitors of AmpC Beta-Lactamase (assay without detergent) | Potency, µM (top dose mostly 28.7 µM), inactives show at the highest dose activity change, negative = inhibition | P00811 | AmpC nitrocefin hydrolysis, absorbance 480 nm, no detergent | 1.8% of 71,000 active; note: % of control where 0% means no effect
Target sequence (P00811 whole entry, looked up): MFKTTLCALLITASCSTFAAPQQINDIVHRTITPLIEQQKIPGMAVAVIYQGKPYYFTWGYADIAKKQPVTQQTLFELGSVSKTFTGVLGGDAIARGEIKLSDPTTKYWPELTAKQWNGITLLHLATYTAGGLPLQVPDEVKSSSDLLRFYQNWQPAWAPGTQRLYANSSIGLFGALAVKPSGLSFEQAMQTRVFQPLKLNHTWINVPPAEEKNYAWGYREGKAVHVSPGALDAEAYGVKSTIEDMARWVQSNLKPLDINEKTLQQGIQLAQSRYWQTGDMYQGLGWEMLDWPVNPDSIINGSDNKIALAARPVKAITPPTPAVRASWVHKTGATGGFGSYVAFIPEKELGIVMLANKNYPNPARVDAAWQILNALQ
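Enzyme, pH 7.0 phosphate. Compound titrations were pre-incubated with AmpC for 15 min at room temperature before nitrocefin (stock 800 uM) addition; product formation was recorded at 480 nm every 20 s for 4 min.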
AmpC inh det: Promiscuous and Specific Inhibitors of AmpC Beta-Lactamase (assay with detergent); P00811; purified AmpC, nitrocefin hydrolysis with detergent; Potency, µM (series often up to 28.7 µM), inactives show top-dose activity change, negative = inhibition; 0.09% of 71,000 active; active = well fitted curve in the direction sought with a large enough effect; inconclusive = small, poorly fitted or top-dose-only effect; note: % is set by controls: 0 for no effect and ±100 for the full control effect
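E. coli AmpC (5.3 nM) in 20 mM phosphate pH 7.0 with 0.01% Triton X-100, preincubated 15 min RT with compound; nitrocefin (2 uL of 800 uM stock) hydrolysis followed by 480 nm absorbance every 20 s over 4 min.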
Anthrax LT inh: qHTS Assay for Anthrax Lethal Toxin Internalization. Cells, anthrax lethal toxin internalization, FRET ratio (460/530). Potency, µM (series often up to 40 µM), for the others: top-dose activity change, negative = inhibition, usual class: inhibitors. 0.67% of 70,000 active; note: % is set by controls: 0 for no effect and ±100 for the full control effect; nearly all actives have a fitted effect of over 50% in size
Active calls of the source: *; u = inconclusive; x = not tested or not shown; [ ] = remark or other dose. A selection: hits, their analogues and other compounds. The true share with any hit is near 2.6%. Unless noted, calls come from the whole dose curve. Potency is the fitted concentration of half-maximal effect.

SMILES | Prx2 Sm inh | AmpC inh no det | AmpC inh det | Anthrax LT inh
C/C=C/C=O | x | 11% | 3% | -11%
Clc1ccc(-c2nnc(N3CCCC3)nn2)cc1 | >57 | 10µM* | -20% | x
O=C(NCCc1ccccc1)C1CCCN(S(=O)(=O)c2cnc[nH]2)C1 (stereo not given) | >57 | 4% | 4% | -3%
CN(C)CCCN1c2ccccc2Sc2ccc(Cl)cc21 | >57 | 52%[12.8 µM] | 1%[12.8 µM] | u
COc1ccccc1N1CCN(C(=O)c2sc3nc(-c4ccc(F)cc4)cn3c2C)CC1 | >57 | 126% | 13% | 16µM*
O=C(Nc1ccc(S(=O)(=O)N2CCc3ccccc32)cc1)c1ccc2c(c1)OCO2 | >57 | 13µM* | 2% | u
c1ccc(N2CCN(c3ncnc4c3oc3ccccc34)CC2)cc1 | >57 | 12% | 0% | 16µM*
O=C(NCc1cccs1)c1cc2c(s1)-c1ccccc1OC2 | >57 | 16µM* | 10% | u
Cc1ccc2c(c1)NC(=O)C(CC(=O)NCCCN1CCN(C3CCCCC3)CC1)O2 (stereo not given) | >57 | 8% | 8% | -6%
CC1=C(C(=O)OC(C)C)C(c2ccccn2)n2ncnc2N1 (stereo not given) | >57 | 4µM*[single pt active] | 14% | 14%
Cc1ccc(CSc2nnc(Cn3c(=O)sc4ccccc43)n2C)cc1 | >57 | 26% | 6% | -9%
CCOC(=O)N1CCC(NC(=O)c2ccc(CS(=O)(=O)c3ccccc3C)o2)CC1 | >57 | 4µM*[single pt active] | 11% | -3%
CC(C)(C)OC(=O)N[C@@H](Cc1ccccc1)c1nnc(SCC(=O)O)o1 | >57 | -4% | 12% | u
COc1ccc(-c2cc(CCCC(=O)NCc3ccccn3)no2)cc1 | >57 | 3.2µM*[single pt active] | 14% | -14%
Cn1c(Cn2c(=O)sc3ccccc32)nnc1SCc1ccccn1 | >57 | 11% | 1% | -2%
CCOC(=O)c1c(CN(CC)CC)oc2cc(Br)c(O)cc12 | >57 | 4µM*[single pt active] | 8% | u
CCN1CCN(c2ncnc3ccc(Br)cc23)CC1 | >57 | -8% | -4% | -15%
CC1(C(=O)NC2CCCCCC2)CCC(=O)N1Cc1ccc2c(c1)OCO2 (stereo not given) | >57 | 41% | 3% | -2%
COc1ccc(NC(=O)C2CCCN(S(=O)(=O)c3cccnc3)C2)c(OC)c1 (stereo not given) | >57 | 4µM*[single pt active] | 16% | -2%
CCCC[C@@H]1C[C@H]1C(NP(=O)(c1ccccc1)c1ccccc1)c1ccc(Cl)cc1 (stereo not given in full) | >57 | 21% | -6% | -22%
COc1ccc(NC(=O)c2ccc(-c3ccc(-c4noc(C)n4)cc3C)cc2)cc1N1CCN(C)CC1 | >57 | 147% | -6% | u
COc1ccccc1CN1CCCC2(CCN(C(=O)c3ccncc3)CC2)C1 | >57 | 22% | -3% | u
CCOC(=O)N1CCC(NC(=O)c2ccc3snnc3c2)CC1 | >57 | 4µM*[single pt active] | 14% | 1%
CCCCN(C)C(=O)C(Cc1ccccc1)NS(=O)(=O)c1ccc2c(c1)CCC(=O)N2 (stereo not given) | >57 | 4µM*[single pt active] | 11% | 9%
O=C1CCc2cc(S(=O)(=O)N3CCCC3C(=O)N3CCN(c4ccccc4F)CC3)ccc2N1 (stereo not given) | >57 | 10% | 5% | -5%
SMILES | Prx2 Sm inh | AmpC inh no det | AmpC inh det | Anthrax LT inh
CC(C)CCn1c(SCC#N)nc2c(sc3ccccc32)c1=O | >57 | -3% | 4% | 9%
Cc1cccc(-c2nc(CS(=O)CC(=O)N3CCN(C)CC3)c(C)o2)c1 (stereo not given) | >57 | 4µM*[single pt active] | 10% | 4%
CC1=C(C(=O)N(C)C)C(c2ccc(Cl)c(Cl)c2)NC(=O)N1 (stereo not given) | >57 | 8% | -5% | u
Cc1ccc(C(=N)c2ccccc2Cc2cccc3ccccc23)c2ccccc12 | >57 | 2%[5.75 µM] | -2%[5.75 µM] | 2.5µM*
COc1ccc(C(=O)NCC(=O)NC2=NCCS2)cc1 | >57 | 4µM*[single pt active] | 13% | 3%
O=C(NCc1ccc2c(c1)OCO2)C1CCCN(S(=O)(=O)c2cccnc2)C1 (stereo not given) | >57 | 4µM*[single pt active] | 12% | -11%
Cn1c(=O)oc2cc(S(=O)(=O)N3CCC(C(=O)NCC4COc5ccccc5O4)CC3)ccc21 (stereo not given) | >57 | 4µM*[single pt active] | 12% | -12%
CC1=C(C(=O)NC(C)C)C2(CCC(C)CC2)OC1=O (stereo not given) | >57 | 4µM*[single pt active] | 19% | -6%
CCCN(CCC)c1c([N+](=O)[O-])cc(C(F)(F)F)cc1[N+](=O)[O-] | x | -15% | 10% | 5µM*
COc1ccccc1-c1nnc(SCC(=O)NCc2c(C)c(Cl)cc(C(C)C)c2O)o1 | >57 | 94% | 0% | 10µM*
COc1cc(C)c(S(=O)(=O)NCc2ccc3c(c2)OCO3)cc1C | >57 | 3.2µM*[single pt active] | 11% | u
Cc1c(C(=O)Nc2ccncc2)sc2nc(-c3ccccc3)cn12 | >57 | 22% | 12% | -17%
O=C(CC1Oc2ccccc2NC1=O)NCc1ccccc1 (stereo not given) | >57 | -3% | 5% | -10%
Cc1ccc2nc(-c3ccc(N)cc3)sc2c1S(=O)(=O)O | x | 5% | 4% | u
CCOC(=O)c1c(C)[nH]c2ccc3c(c12)CN1CCc2cc(OC)ccc2[C@@H]1O3 | >57 | 22% | -3% | 2.5µM*
CC1=C/C(=C\c2ccc3c(c2)OCO3)C(=O)S1 | >57 | 13µM* | u | u
Cc1ccc(-c2noc(-c3ccccc3Br)n2)cc1 | x | -17% | 10% | u
Cn1c(=O)c2[nH]c(CCC(=O)O)nc2n(C)c1=O | >57 | 11%[5.75 µM] | -5%[5.75 µM] | -3%[8 µM]
CCN1CCCC1CNC(=O)c1cc2c(C)nc3ccccc3c2o1 (stereo not given) | >57 | -9% | -2% | u
Cc1cc(NC(=O)c2cc(CC(C)C)on2)no1 | >57 | 4µM*[single pt active] | 12% | -17%
CCCCC/C=C\C[C@H](O)/C=C\c1cccc(C[C@H](O)CCCCO)n1 | >57 | 137% | 7% | u
CCOC(=O)N1CCN(C(=O)c2sc3nc(-c4ccc(F)cc4)cn3c2C)CC1 | >57 | 119% | -4% | 0%
NC(=NCCC[C@@H](N)C(=O)O)N[N+](=O)[O-] | >57 | 7% | -4% | 2%
O=C(CSc1nnc(COc2ccc(Cl)cc2)o1)N1CCN(c2ccccc2)CC1 | >57 | -11% | -1% | u
CN(C)c1ncc2nc(-c3ccc(Cl)cc3)c(=O)n(Cc3cccs3)c2n1 | >57 | 0% | 18% | u
SMILES | Prx2 Sm inh | AmpC inh no det | AmpC inh det | Anthrax LT inh
O=C(O)CSCCc1ccccc1 | >57 | -3%[5.75 µM] | -5%[5.75 µM] | -1%[8 µM]
COc1cccc(-c2cnc(NCc3cc(Cl)ccc3O)n2C)c1 | >57 | 13µM* | 8% | u
Clc1ccc(OCc2nn3c(C4CCCCC4)nnc3s2)c(Cl)c1 | >57 | 35% | -1% | 2%
CC1(C)Cc2c(c(N3CCOCC3)nc3sc(C(=O)N4CCCCC4)c(N)c23)CO1 | >57 | 4µM*[single pt active] | 25% | -10%
CC12C=C(/C=C/c3ccc(F)cc3)C(C)(C1)C(c1ccc(F)cc1)CC2=O (stereo not given) | x | x | x | -19%[8 µM]
Cc1oc(-c2cccs2)nc1CS(=O)CC(=O)NCCc1ccccc1 (stereo not given) | >57 | 10% | 7% | -15%

Screens deposited in PubChem by National Center for Advancing Translational Sciences (NCATS).
